CYP2C19 activ: activators of human cytochrome P450 2C19. P33261. recombinant CYP2C19, luciferin-H EGE luminescence; active compounds read high; 0 = fully inhibited enzyme, 1 = untreated enzyme. activation factor at 5 µM. 96,000 tested, under 10 active. AID 1025;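 active = activation factor of at least 2 at 5 µM in the primary screen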
Target sequence (P33261 whole entry, looked up): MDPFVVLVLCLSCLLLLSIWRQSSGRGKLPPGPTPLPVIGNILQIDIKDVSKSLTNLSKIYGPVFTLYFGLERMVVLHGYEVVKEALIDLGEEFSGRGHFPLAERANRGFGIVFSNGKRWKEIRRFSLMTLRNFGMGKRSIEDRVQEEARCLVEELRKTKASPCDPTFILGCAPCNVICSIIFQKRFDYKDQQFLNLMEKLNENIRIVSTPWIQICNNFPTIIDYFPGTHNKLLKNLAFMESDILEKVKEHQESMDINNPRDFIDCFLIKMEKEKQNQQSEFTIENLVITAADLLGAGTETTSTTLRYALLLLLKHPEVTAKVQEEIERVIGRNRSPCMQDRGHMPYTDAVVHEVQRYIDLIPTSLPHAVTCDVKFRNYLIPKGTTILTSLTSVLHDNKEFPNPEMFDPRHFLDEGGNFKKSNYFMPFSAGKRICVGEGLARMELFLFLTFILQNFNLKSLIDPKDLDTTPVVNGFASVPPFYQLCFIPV
CYP2C9 activ: CYP2C9 (human) activation; P11712; recombinant CYP2C9, luciferin-H conversion, luminescence; active compounds read high; factor 1 = untreated enzyme, 0 = blocked; activation factor at 5 µM; hit rate 1.4% among 96,000;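 active = activation factor of 2 or more for CYP2C9 at a 5 µM dose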
CYP2C9 inhib: inhibitors of human CYP2C9. CYP2C9 Supersomes, luciferin-H conversion, luminescence. inhibition, % at 5 µM. hit rate 20% among 96,000. AID 777;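 active = blocking of liver enzyme CYP2C9 beyond about 50% at 5 µM, limit read from the data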
MRP reversal: reverses drug resistance mediated by MRP. differential viability (reversal), % at 10 µM. AID 602. H69AR cells + 2 uM doxorubicin, CellTiter-Glo, 72 h. hit rate 0.04% among 85,000;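 active = viability drop by adding the cancer drug above about 55%, with treated viability meeting a 40% cutoff, limit read from the data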;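 note: larger differential means the compound sensitizes cells more to doxorubicin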
MRP-1 activ: activates MRP-1; H69AR cells + doxorubicin, viability rescue, CellTiter-Glo; viability increase, % at 10 µM; hit rate 0.61% among 140,000; AID 799;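 active = viability gain under doxorubicin at or above a set limit, the compound median plus 3 SD, cut at about 4.7% in these data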;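 note: MRP-1 overexpressing cells given doxorubicin 25 µM after compound pretreatment; 18-22 h compound pretreatment then 72 h with doxorubicin before readout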
CYP2C19 inhib: human CYP2C19 inhibition. AID 778. CYP2C19 Supersomes, luciferin-H EGE luminescence, 30 min. P33261. inhibition, % at 5 µM. hit rate 21% among 96,000;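 active = CYP2C19 inhibition above a set limit at 5 µM in the primary screen, cut at about 50% in these data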
Each line names hits and unclear results; the compound was inactive in the other large screens. Sampled rows, rich in hits. Any-hit rate of the full collection: about 21%.

CCOc1ccc(CCNC(=O)C2CCC(=O)N2C2CCCCC2)cc1OCC (stereo unspecified)	CYP2C19 inhib 64
C=CCOC(=O)C1C(=O)CC(C)(O)C(C(=O)OCC=C)C1c1ccc(OCC)cc1 (stereo unspecified)	none
Cc1nn(C)cc1C1C(C#N)=C(N)N(c2ccc(F)c([N+](=O)[O-])c2)C2=C1C(=O)CCC2 (stereo unspecified)	none (no result: CYP2C19 activ, CYP2C9 activ, CYP2C9 inhib, MRP reversal, CYP2C19 inhib)
O=C(CSc1ncnc2c1oc1ccccc12)NC1CCCCC1	CYP2C9 inhib 72.4, CYP2C19 inhib 72.5
Cc1ccc(NC(=O)c2cccc3c2-c2ccccc2C3=O)cc1C	CYP2C9 inhib 68, CYP2C19 inhib 84 (no result: MRP reversal)
O=C(NCC1CCN(c2ccc(S(=O)(=O)N3CCOCC3)cc2)CC1)c1ccc(Cl)cc1	none
c1ccc(-c2ccc(-c3ccccn3)nn2)nc1	CYP2C19 inhib 56
Cc1ccc(NC(=O)CCS(=O)(=O)c2ccc(Br)cc2)nc1	none (no result: CYP2C19 activ, CYP2C9 activ, CYP2C9 inhib, MRP reversal, CYP2C19 inhib)
CCOCC(O)CNc1ccccc1 (stereo unspecified)	none (no result: CYP2C19 activ, CYP2C9 activ, CYP2C9 inhib, MRP reversal, CYP2C19 inhib)
Cc1cc(-c2nnco2)c(C)n1-c1ccc(F)cc1	CYP2C19 inhib 58.0
COc1ccc(S(=O)(=O)N2CCCC2C(=O)Nc2ccc(O)cc2)cc1 (stereo unspecified)	none
N#Cc1ccc(OCC(=O)NCCc2ccccn2)cc1	none
COc1ccc(S(=O)(=O)N/N=C(/C)c2cccc(NC(=O)c3ccccc3Cl)c2)cc1	CYP2C9 inhib 95.1, CYP2C19 inhib 97.2 (no result: MRP reversal)
COc1ccc(NC(=O)CSc2nc3ccccc3c(=O)n2CCCN2CCCCC2)c(OC)c1	CYP2C19 inhib 64
CC[C@H](C)[C@@H](NC(=O)O[C@@H]1C(=O)c2cc(Br)ccc2O[C@H]1c1ccc2c(c1)OCO2)C(=O)OC	none (no result: CYP2C19 activ, CYP2C9 activ, CYP2C9 inhib, MRP reversal, CYP2C19 inhib)
O=C(NCC1COc2ccccc2O1)Nc1ccccc1F (stereo unspecified)	CYP2C9 inhib 85, CYP2C19 inhib 96
CCn1c(SCC(=O)NC(=O)Nc2ccc3c(c2)OCCO3)nnc1-c1cccs1	CYP2C9 inhib 56
Cc1ccc(-n2nc(C)c3c2OC(N)=C(C#N)C3c2ccncc2)cc1 (stereo unspecified)	none
CCOc1ccc(-n2c(SCc3ccc(C(=O)OC)o3)nc3c(c2=O)SCC3)cc1	CYP2C9 inhib 86.8, CYP2C19 inhib 81.5
COC(=O)C1=C(C)N(C)C(C)=C(C(=O)OC)C1c1ccncc1	CYP2C9 inhib 79, CYP2C19 inhib 78
O=C(COc1cccc(-n2cnnn2)c1)Nc1ccccc1	none (no result: CYP2C19 activ, CYP2C9 activ, CYP2C9 inhib, CYP2C19 inhib)
CCOc1ccc(-n2c(SC(C)C)nc3c(c2=O)SCC3)cc1	none
CCCCn1c(=O)nc2n(-c3ccc(Cl)cc3)c3ccccc3cc-2c1=O	none (no result: CYP2C19 activ, CYP2C9 activ, CYP2C9 inhib, MRP reversal, CYP2C19 inhib)
O=C(O)c1ccc2cccc(Cl)c2c1O	none
COc1ccc(C2NC(=O)CS2)cc1 (stereo unspecified)	none (no result: CYP2C19 activ, CYP2C9 activ, CYP2C9 inhib, CYP2C19 inhib)
Cc1nnc(SCC(=O)Nc2sc3c(c2C(N)=O)CCCC3)[nH]c1=O	CYP2C9 inhib 68.8
O=C(O)CSCCOc1ccc(OCCSCC(=O)O)cc1	none (no result: CYP2C19 activ, CYP2C9 activ, CYP2C9 inhib, MRP reversal, CYP2C19 inhib)
N#CC1=C(N)Oc2cc3c(cc2C1c1ccc(Cl)cc1)OCO3 (stereo unspecified)	none
CC(=O)NC(CCS(C)(=O)=O)C(=O)Nc1cccc2ccccc12 (stereo unspecified)	CYP2C9 inhib 54.1
CCOc1ccc(C2CC(c3cccc(C)c3)n3ncnc3N2)cc1 (stereo unspecified)	CYP2C9 inhib 54.4, CYP2C19 inhib 84.8
O=C(O)CC(Cc1ccc(Cl)cc1)C(=O)NCc1ccccc1 (stereo unspecified)	none (no result: CYP2C19 activ, CYP2C9 activ, CYP2C9 inhib, MRP reversal, CYP2C19 inhib)
CCOC(=O)c1cccc(Nc2ncnc3ccc(C)cc23)c1	CYP2C19 inhib 55.9
COc1ccc(NC(=O)c2cccc(Cn3cc(Br)cn3)c2)cn1	CYP2C9 inhib 78, CYP2C19 inhib 71
Cc1onc(-c2ccccc2)c1C(=O)Nc1nc(-c2ccccc2)cs1	CYP2C9 inhib 72, CYP2C19 inhib 70 (no result: MRP reversal)
CC(C(=O)N1CCC(C(N)=O)CC1)N(c1ccc(Oc2ccccc2)cc1)S(C)(=O)=O (stereo unspecified)	none
COC(=O)C1=C(N)Oc2cc(C)[nH]c(=O)c2C1c1ccncc1 (stereo unspecified)	CYP2C9 inhib 51
N#Cc1nc(COc2ccc(Br)cc2)oc1N1CCCCCC1	MRP-1 activ 6.5
O=C(COc1ccc(Cl)cc1)NCc1nnc(SCC(=O)NCCc2ccccc2)o1	none
CCCCn1c(NC(=S)Nc2ccccc2)nc2ccccc21	none (no result: CYP2C19 activ, CYP2C9 activ, CYP2C9 inhib, MRP reversal, CYP2C19 inhib)

Assay outcomes as filed in PubChem.
